Consider 40 compounds from the supplement of paper PMC10646978.

Molecules are shown by their SMILES. ± gives the standard deviation.

The test system of the first test is RAW-Dual (murine macrophage reporter line). The experiment in a line: NF-kB reporter (SEAP) activity fold change vs agonist alone; higher = enhanced NF-kB activity. The following applies: modulator concentration 10 µM; agonist: CpG ODN 1826 0.5 ug/mL. The gist of the method:
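In 384-well plates holding 50 000 RAW-Dual murine macrophage reporter cells per well, compound at 10 μM final was pre-incubated for 1 hour at 37 °C, after which a PRR agonist was added overnight. Supernatant SEAP read with QUANTI-Blue at 620 nm absorbance reported NF-κB, and Lucia luciferase read with QUANTI-Luc luminescence reported IRF. Fold change values come from dividing each reporter signal by the mean of agonist-only control wells on the same plate, averaged over replicate plates with propagated errors.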
As for `Cl.OC(CC#CCN1CCCC1)(c1ccccc1)c1ccccc1`, the NF-kB reporter was determined as 0.726 ± 0.13.

Consider `CCN(CC)CC#CCOC(=O)C(O)(c1ccccc1)C1CCCCC1.Cl` (stereo not given), for which the NF-kB reporter is 0.873 ± 0.057.

For `CCSC1=C(C#N)C2(CCCC2)C(C#N)C(=O)N1` (stereo not given), the NF-kB reporter was 1.13 ± 0.18.

Turning to `CC(=O)Nc1ccc(O)cc1` [Prestw-868], the NF-kB reporter amounted to 0.876 ± 0.28.

On to `COc1ccc(CNc2nc(N3CCC[C@H]3CO)ncc2C(=O)NCc2ncccn2)cc1Cl`, for which the NF-kB reporter was 0.245 ± 0.011.

For the compound `COc1ccc(CCNCC(O)COc2cccc(C)c2)cc1OC.Cl` (stereo not given), the NF-kB reporter came to 0.68 ± 0.16.

For `CCCC(CCC)C(=O)O`, the NF-kB reporter is 1.05 ± 0.099.

Consider `CNc1ncnc2c1ncn2[C@@H]1O[C@H](CO)[C@@H](O)[C@H]1O` [Prestw-338], for which the NF-kB reporter was 0.931 ± 0.073.

On to `CN1CCN2c3ccccc3Cc3ccccc3C2C1.Cl` (stereo not given), for which the NF-kB reporter was found to be 1 ± 0.14.

Take `CN1CC(=O)N2[C@H](c3ccc4c(c3)OCO4)c3[nH]c4ccccc4c3C[C@@H]2C1=O`: the NF-kB reporter was found to be 0.821 ± 0.2.

For `Cc1ccc2[nH]c3nc(NN)nnc3c2c1`, the NF-kB reporter is 1.03 ± 0.079.

Turning to `N#Cc1nc(-c2ccc(COc3ccc(Cl)cc3)o2)oc1N1CCCCC1`, the NF-kB reporter stood at 0.826 ± 0.063.

Take `Nc1ccn([C@H]2CC[C@@H](CO)O2)c(=O)n1`: the NF-kB reporter came out at 1.05 ± 0.13.

In the case of `COc1ccccc1-n1ncc2c(C)nnc(SCC(=O)NCc3ccccc3Cl)c21`, the NF-kB reporter is 0.739 ± 0.33.

Turning to `Cc1[nH]nc(-c2ccc(OCc3ccccc3)c(C)c2O)c1-c1cnn(-c2ccccc2)c1`, the NF-kB reporter was 0.892 ± 0.073.

For `CCOc1ccccc1OCCCCOc1ccc(I)cc1`, the NF-kB reporter turned out to be 1.12 ± 0.18.

Regarding `CC1CC(=O)C2=C(C1)OC(N)=C(C#N)C2c1cccc2ccccc12` (stereo not given), the NF-kB reporter was 1.04 ± 0.059.

In the case of `COC(=O)C1=C(C)N(C)C(C)=C(C(=O)OC)C1c1cccc(C(F)(F)F)c1`, the NF-kB reporter worked out at 0.884 ± 0.069.

`CNS(=O)(=O)C[C@H]1CC[C@H](N(C)c2ncnc3[nH]ccc23)CC1.O=C(O)/C=C\C(=O)O`: the NF-kB reporter stood at 0.179 ± 0.044.

For `Oc1nc(O)nc(N(c2ccccc2)c2ccccc2)n1`, the NF-kB reporter is 1.18 ± 0.095.

Take `Cn1c(=O)c2c(ncn2CC(O)CO)n(C)c1=O` (stereo not given): the NF-kB reporter stood at 1.02 ± 0.2.

With `CC(C)CNC(=O)C(=O)Nc1ccc(C(C)C)cc1`, the NF-kB reporter is 1.03 ± 0.12.

Consider `CN1C(=O)C(=Cc2cccc3ccccc23)SC1=S`, for which the NF-kB reporter came to 0.909 ± 0.21.

Consider `O=C(Nc1cc(N2CCN(Cc3ccccc3)CC2)ncn1)c1ccc2ccccc2n1`, for which the NF-kB reporter was determined as 0.528 ± 0.04.

On to `O=C(NCCN1CCN(c2ccc(Cl)cc2)CC1)c1cnccn1`, for which the NF-kB reporter was 0.974 ± 0.076.

As to `Cc1nnc(C(C)C)n1C1CC2CCC(C1)N2CC[C@H](NC(=O)C1CCC(F)(F)CC1)c1ccccc1` (stereo not given in full), the NF-kB reporter came to 0.928 ± 0.07.

`O=C(CSC1CC(=O)N(c2ccc(C(=O)O)cc2)C1=O)Nc1ccc(F)cc1` (stereo not given): the NF-kB reporter was 0.998 ± 0.081.

As to `CCCCSc1nnc2c(n1)OC(c1cccc(C)n1)Nc1ccc(Br)cc1-2` (stereo not given), the NF-kB reporter was 0.922 ± 0.073.

Turning to `Cc1ccc(-n2c(=O)c3c4c(sc3n3c(S)nnc23)CCCC4)cc1`, the NF-kB reporter was 0.968 ± 0.063.

Take `Cc1cc(C)n(CCNc2nc3ccccc3s2)n1`: the NF-kB reporter was 1.07 ± 0.1.

Regarding `CCN(CC)CC(=O)Nc1c(C)cccc1C.Cl`, the NF-kB reporter amounted to 1.03 ± 0.079.

For `COc1cc(C=C(C#N)c2nc3ccccc3[nH]2)cc(Cl)c1O`, the NF-kB reporter worked out at 1.23 ± 0.07.

As to `C/C(O)=C(\C#N)C(=O)Nc1ccc(C(F)(F)F)cc1`, the NF-kB reporter is 0.861 ± 0.037.

In the case of `CC(C)CSc1nnc2c(n1)[nH]c1ccccc12`, the NF-kB reporter amounted to 1.06 ± 0.083.

For `O=C1c2ccccc2C(=O)c2c1ccc(O)c2O`, the NF-kB reporter came to 1.03 ± 0.098.

As for `Oc1cccc(C=Nc2ccc(N=Cc3cccc(O)c3O)cc2)c1O`, the NF-kB reporter came to 0.606 ± 0.053.

Turning to `COCC(=O)N1CCC2(CC1)NC(=O)N(Cc1ccc(Cl)cc1)C2=O`, the NF-kB reporter is 0.764 ± 0.18.

For the compound `CS(=O)(=O)N1CCN(Cc2cc3nc(-c4cccc5[nH]ncc45)nc(N4CCOCC4)c3s2)CC1`, the NF-kB reporter was determined as 0.179 ± 0.029.

With `COc1ccc(C=Nn2cnnc2)cc1COc1cc(C)c(Cl)cc1C(C)C`, the NF-kB reporter amounted to 0.854 ± 0.088.

For the compound `C#CCN[C@@H]1CCc2ccccc21` [Prestw-1734], the NF-kB reporter worked out at 1.05 ± 0.06.

The test is the same for the next values; noted with them: modulator concentration 10 µM; agonist: LPS 0.1 ug/mL.
Turning to `Cl.OC(CC#CCN1CCCC1)(c1ccccc1)c1ccccc1`, the NF-kB reporter is 1.08 ± 0.086.

Regarding `CCN(CC)CC#CCOC(=O)C(O)(c1ccccc1)C1CCCCC1.Cl` (stereo not given), the NF-kB reporter is 1.01 ± 0.11.

For `CCSC1=C(C#N)C2(CCCC2)C(C#N)C(=O)N1` (stereo not given), the NF-kB reporter is 0.964 ± 0.086.

Regarding `CC(=O)Nc1ccc(O)cc1` [Prestw-868], the NF-kB reporter stood at 1.04 ± 0.081.

Turning to `COc1ccc(CNc2nc(N3CCC[C@H]3CO)ncc2C(=O)NCc2ncccn2)cc1Cl`, the NF-kB reporter amounted to 0.629 ± 0.12.

With `COc1ccc(CCNCC(O)COc2cccc(C)c2)cc1OC.Cl` (stereo not given), the NF-kB reporter amounted to 1.15 ± 0.057.

Take `CCCC(CCC)C(=O)O`: the NF-kB reporter turned out to be 1.01 ± 0.16.

For `CNc1ncnc2c1ncn2[C@@H]1O[C@H](CO)[C@@H](O)[C@H]1O` [Prestw-338], the NF-kB reporter stood at 0.929 ± 0.09.

As for `CN1CCN2c3ccccc3Cc3ccccc3C2C1.Cl` (stereo not given), the NF-kB reporter was determined as 1.07 ± 0.34.

In the case of `CN1CC(=O)N2[C@H](c3ccc4c(c3)OCO4)c3[nH]c4ccccc4c3C[C@@H]2C1=O`, the NF-kB reporter was 1.05 ± 0.23.

Consider `Cc1ccc2[nH]c3nc(NN)nnc3c2c1`, for which the NF-kB reporter amounted to 0.929 ± 0.077.

Consider `N#Cc1nc(-c2ccc(COc3ccc(Cl)cc3)o2)oc1N1CCCCC1`, for which the NF-kB reporter was found to be 1.29 ± 0.14.

`Nc1ccn([C@H]2CC[C@@H](CO)O2)c(=O)n1`: the NF-kB reporter was 1.1 ± 0.081.

`COc1ccccc1-n1ncc2c(C)nnc(SCC(=O)NCc3ccccc3Cl)c21`: the NF-kB reporter came out at 0.987 ± 0.077.

With `Cc1[nH]nc(-c2ccc(OCc3ccccc3)c(C)c2O)c1-c1cnn(-c2ccccc2)c1`, the NF-kB reporter was 1.1 ± 0.077.

Regarding `CCOc1ccccc1OCCCCOc1ccc(I)cc1`, the NF-kB reporter turned out to be 1 ± 0.12.

On to `CC1CC(=O)C2=C(C1)OC(N)=C(C#N)C2c1cccc2ccccc12` (stereo not given), for which the NF-kB reporter came to 1.06 ± 0.065.

Regarding `COC(=O)C1=C(C)N(C)C(C)=C(C(=O)OC)C1c1cccc(C(F)(F)F)c1`, the NF-kB reporter was 1.07 ± 0.093.

Take `CNS(=O)(=O)C[C@H]1CC[C@H](N(C)c2ncnc3[nH]ccc23)CC1.O=C(O)/C=C\C(=O)O`: the NF-kB reporter turned out to be 0.0999 ± 0.005.

Regarding `Oc1nc(O)nc(N(c2ccccc2)c2ccccc2)n1`, the NF-kB reporter was found to be 1.02 ± 0.098.

As to `Cn1c(=O)c2c(ncn2CC(O)CO)n(C)c1=O` (stereo not given), the NF-kB reporter stood at 1.2 ± 0.35.

`CC(C)CNC(=O)C(=O)Nc1ccc(C(C)C)cc1`: the NF-kB reporter turned out to be 0.931 ± 0.11.

As to `CN1C(=O)C(=Cc2cccc3ccccc23)SC1=S`, the NF-kB reporter was 1.04 ± 0.088.

On to `O=C(Nc1cc(N2CCN(Cc3ccccc3)CC2)ncn1)c1ccc2ccccc2n1`, for which the NF-kB reporter was determined as 0.984 ± 0.077.

On to `O=C(NCCN1CCN(c2ccc(Cl)cc2)CC1)c1cnccn1`, for which the NF-kB reporter was found to be 0.967 ± 0.086.

On to `Cc1nnc(C(C)C)n1C1CC2CCC(C1)N2CC[C@H](NC(=O)C1CCC(F)(F)CC1)c1ccccc1` (stereo not given in full), for which the NF-kB reporter is 1.05 ± 0.069.

`O=C(CSC1CC(=O)N(c2ccc(C(=O)O)cc2)C1=O)Nc1ccc(F)cc1` (stereo not given): the NF-kB reporter turned out to be 0.967 ± 0.14.

As for `CCCCSc1nnc2c(n1)OC(c1cccc(C)n1)Nc1ccc(Br)cc1-2` (stereo not given), the NF-kB reporter stood at 1.05 ± 0.07.

Regarding `Cc1ccc(-n2c(=O)c3c4c(sc3n3c(S)nnc23)CCCC4)cc1`, the NF-kB reporter worked out at 1.07 ± 0.069.

In the case of `Cc1cc(C)n(CCNc2nc3ccccc3s2)n1`, the NF-kB reporter turned out to be 1.08 ± 0.085.

On to `CCN(CC)CC(=O)Nc1c(C)cccc1C.Cl`, for which the NF-kB reporter came to 0.968 ± 0.063.

Take `COc1cc(C=C(C#N)c2nc3ccccc3[nH]2)cc(Cl)c1O`: the NF-kB reporter came to 1.05 ± 0.09.

Take `C/C(O)=C(\C#N)C(=O)Nc1ccc(C(F)(F)F)cc1`: the NF-kB reporter is 1.04 ± 0.084.

As to `CC(C)CSc1nnc2c(n1)[nH]c1ccccc12`, the NF-kB reporter came to 1.01 ± 0.072.

For the compound `O=C1c2ccccc2C(=O)c2c1ccc(O)c2O`, the NF-kB reporter amounted to 1.06 ± 0.054.

Consider `Oc1cccc(C=Nc2ccc(N=Cc3cccc(O)c3O)cc2)c1O`, for which the NF-kB reporter stood at 0.727 ± 0.069.

With `COCC(=O)N1CCC2(CC1)NC(=O)N(Cc1ccc(Cl)cc1)C2=O`, the NF-kB reporter stood at 1.05 ± 0.075.

Take `CS(=O)(=O)N1CCN(Cc2cc3nc(-c4cccc5[nH]ncc45)nc(N4CCOCC4)c3s2)CC1`: the NF-kB reporter was 2.63 ± 0.34.

In the case of `COc1ccc(C=Nn2cnnc2)cc1COc1cc(C)c(Cl)cc1C(C)C`, the NF-kB reporter stood at 0.761 ± 0.04.

With `C#CCN[C@@H]1CCc2ccccc21` [Prestw-1734], the NF-kB reporter was 0.933 ± 0.11.
